The list is not random: actives were taken first. Their share in the collection is about 7.6%.
HCV NS3h FP: blocks HCV NS3 helicase binding to DNA; inhibition, % at 100 µM; AID 687043; NS3h Cy5-dT15 DNA binding, fluorescence polarization; 16,000 compounds, 1.6% hits;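 active = inhibition above the average over every tested compound plus 3 SD, cut at about 40% in these data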
Cy5 interf NS3h: Cy5 fluorescence interference, HCV helicase counter-screen. Cy5-dT15 DNA with NS3h; actives lie on both sides; signal over control mean, under 1 quenches. fluorescence interference ratio at 100 µM. 16,000 compounds, 6% hits;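 active = compound fluorescence over control fluorescence at most 0.8, a quencher, or at least a set upper limit, an enhancer; inactive = ratio between 0.8 and the set upper limit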
Starred values were filed as active, the others as inactive.

SMILES | HCV NS3h FP | Cy5 interf NS3h
O=C(O)CCN1C(=O)/C(=C/c2ccc(Cl)c([N+](=O)[O-])c2)SC1=S | 21.7 | 0.696*
O=C(CO/N=C\c1ccccc1)N=Nc1c(O)[nH]c2ccc(Br)cc12 | -6.5 | 0.778*
CCOC(=O)c1sc(NN=C(C#N)C#N)c(C(=O)OCC)c1C | -1.5 | 0.562*
CN(C)CCNC(=O)c1ccc(F)cc1 | 12.4 | 1.02
O=C(/C=C/c1ccccc1Cl)Nc1cccc(F)c1 | 1.6 | 1.09
CCOc1ccc2c(=O)c(-c3nc4ccccc4s3)coc2c1 | 6.1 | 1.02
COc1cc(OC)c(/C=C2\C(=O)NC(=O)N(c3cccc(C)c3)C2=O)cc1Br | -0.7 | 1.04
COc1ccc(OCC(=O)Nc2ccc(I)cc2Cl)cc1 | 3.3 | 0.928
COc1ccc2c(=O)cc(C(Cl)(Cl)Cl)oc2c1 | 15.2 | 0.654*
CSc1ccc(S(=O)(=O)N(CC(=O)Nc2cccc(Br)c2)c2ccc(C)cc2)cc1 | 10.5 | 0.853
CCC(C(=O)Nc1nc2ccccc2s1)c1ccccc1 (configuration not stated) | -6.0 | 1.13
COc1ccc(-n2nc3cc(C)c(NC(=O)c4ccco4)cc3n2)cc1 | 24.4 | 1.06
N/C(=N/OC(=O)c1ccc(Br)cc1)c1ccc([N+](=O)[O-])cc1 | 2.4 | 0.957
COc1ccc(OC)c(NC(=O)/C(=C/c2ccccc2)c2ccccc2)c1 | 4.0 | 0.607*
C=CCN1C(=O)NC(=O)C(=Cc2ccc(C(C)C)cc2)C1=O | 5.7 | 0.988
Cc1ccc(C(C)C)c(OCCOc2ccc(/C=C3/SC(=S)N(C)C3=O)cc2)c1 | -2.3 | 0.999
CCOC(=O)CC(O)(c1ccccc1)C(F)(F)C(F)F (configuration not stated) | 7.7 | 0.749*
O=C1/C(=C/c2ccc(Br)o2)SC(=S)N1c1ccccc1 | 17.0 | 0.64*
O=C1C=CC(=NS(=O)(=O)c2ccc(F)cc2)c2ccccc21 | 2.6 | 0.884
S=C(NNc1nc2ccccc2s1)NC1CCCCC1 | 17.0 | 0.742*
Cc1ccc2[nH]c(O)c(N=NC(=O)COc3ccccc3)c2c1Br | 11.4 | 0.859
N#Cc1ccccc1NC(=O)c1ccc(Br)cc1 | 5.6 | 0.923
O=[N+]([O-])c1ccccc1NC(=NS(=O)(=O)c1ccccc1)c1ccccc1 | 5.1 | 0.991
CCN(CC)c1ccc(/C=C2/SC(=S)N(CNc3cccc(C)c3)C2=O)cc1 | 8.7 | 0.65*
NC(=O)c1ccc(NC(=O)c2ccccc2[N+](=O)[O-])cc1 | -7.2 | 0.97
SMILES | HCV NS3h FP | Cy5 interf NS3h
C=CCN1C(=O)/C(=C\c2ccc(Br)c([N+](=O)[O-])c2)SC1=S | 18.0 | 0.646*
O=C(Nc1cc(NC(=O)c2ccccc2)cc(C(=O)Nc2nccs2)c1)c1ccccc1 | -0.6 | 1.04
O=C1NC(=S)S/C1=C/c1ccc(-c2ccc([N+](=O)[O-])cc2Br)o1 | 32.2 | 0.987
O=C(Oc1cccc(C(=S)N2CCOCC2)c1)c1ccc([N+](=O)[O-])cc1 | 19.8 | 0.656*
Cn1c2ccccc2c2cc(C3Nc4ccccc4C(=O)N3Cc3ccco3)ccc21 (configuration not stated) | 10.2 | 0.98
O=C(Nc1ccc(N2C(=O)c3ccccc3C2=O)cc1Cl)c1ccc(Cl)cc1Cl | 2.8 | 1.17
CCC(CO)Nc1cc(N2CCOCC2)ccc1[N+](=O)[O-] (configuration not stated) | 14.1 | 0.727*
N#Cc1c(-c2cc(Br)cs2)c2c(=O)[nH]c(=O)[nH]c2[nH]c1=O | 4.5 | 1.21*
CC(=O)NC12CC3CC(CC(CCC(=O)O)(C3)C1)C2 | -1.4 | 0.852
CN1C(=O)/C(=C\c2ccsc2)SC1=S | 35.6 | 0.692*
COC(=O)c1ccccc1NC(=O)COc1ccc(C)c(C)c1 | 5.9 | 0.628*
Cc1ccc(N2C(=O)NC(=O)/C(=C\c3ccc(O)c(Br)c3)C2=O)cc1 | 19.1 | 1.07
COc1cc(C(=O)N2CCN(Cc3ccccc3)CC2)c([N+](=O)[O-])cc1OC | 4.0 | 0.956
COc1cc(/C=C2/SC(=S)N(C)C2=O)ccc1OCCOc1cc(C)ccc1C(C)C | -3.5 | 1.03
COc1cc(/C=C2/SC(=S)NC2=O)ccc1OC(=O)c1ccc([N+](=O)[O-])cc1 | 0.4 | 0.829
Cc1ccc2[nH]c(O)c(N=Nc3ccc([N+](=O)[O-])cc3[N+](=O)[O-])c2c1Br | 16.8 | 0.741*
COC(=O)c1ccc(C(=O)OC)c(NC(=O)CC(c2ccccc2)c2ccccc2)c1 | 14.2 | 0.745*
COc1ccc(C2CC(C(F)(F)F)n3nc(C(=O)Nc4ccccc4SC)c(Cl)c3N2)cc1 (configuration not stated) | 10.7 | 0.993
CCOC(=O)N(Cc1ccccc1)C(C(=O)O)C(C(=O)O)N(Cc1ccccc1)C(=O)OCC (configuration not stated) | 0.3 | 0.965
O=C(/C=C/c1ccccc1)C1=C(O)C(=O)N(c2ccccn2)C1c1ccccc1F (configuration not stated) | 0.0 | 0.955
O=[N+]([O-])c1ccc(N2CCN(S(=O)(=O)c3ccccc3)CC2)cc1Sc1cccc2cccnc12 | 14.3 | 0.971
CCCN1C(=O)c2ccccc2NC1c1cccc(F)c1 (configuration not stated) | 4.1 | 0.973
Cc1nc2cc(-c3ccco3)[nH]n2c(=O)c1C | 8.7 | 0.766*
CC(C)C(NS(=O)(=O)c1ccccc1[N+](=O)[O-])C(=O)Nc1cccc2ccccc12 (configuration not stated) | 16.1 | 0.82
